Autofluor counter – compound fluorescence in toxin protease inhibitor counterscreen. compound autofluorescence counterscreen, microsphere flow cytometry; stronger effect = higher value. fluorescence intensity (concentration not given with the values). actives 3.1% (n = 360,000); in the data active means fluorescence intensity above about 16000; inconclusive means no clear call, values can overlap the other calls
BoNT A protease – BoNT A light chain protease inhibition; multiplex microsphere protease substrate cleavage, flow cytometry; inhibition, % at 10 µM; actives 0.17% (n = 360,000); AID 588499
BoNT F protease – blocks Botulinum neurotoxin F light chain protease | AID 588497 | inhibition, % at 10 µM | actives 0.22% (n = 360,000) | Multiplex microsphere protease cleavage assay, flow cytometry; in the data active means inhibition above about 35%, passing the limit was not always enough; inconclusive means no clear call, values can overlap the other calls
Anthrax LF inh2 – anthrax lethal factor protease inhibition | P15917 | multiplex microsphere protease cleavage assay, LF | inhibition, % at 10 µM | actives 0.12% (n = 360,000)
A number is an active result; - = inactive; ? = inconclusive. Compounds with a hit are over-represented: about 3.5% of the library has one in this group of screens. Unless noted, no stated cut-off is given here; in the data, active means inhibition above about 30%; inconclusive means no clear call, values can overlap the other calls; inactive means below that.

SMILES	Autofluor counter	BoNT A protease	BoNT F protease	Anthrax LF inh2
COc1ccccc1NC(=O)Nc1c(C)n(C)n(-c2ccccc2)c1=O	21129	?	-	-
c1ccc(COc2ncnc3c2ncn3CCCNC2CCN(Cc3ccccc3)CC2)cc1	-	-	-	-
O=C(c1ccc([N+](=O)[O-])cc1)N(Cc1ccc(Cl)cc1)N1C(=O)CCCC1=O	17414	-	-	-
Cc1ccc(NCc2n[nH]c(=S)n2-c2cccc(Cl)c2)cc1	-	-	-	-
CN1C/C(=C\c2ccc(N3CCOCC3)cc2)C(=O)/C(=C/c2ccc(N3CCOCC3)cc2)C1	-	34	-	33
O=C(c1ccccc1)N1CCCC(C(=O)N2CCCCCC2)C1 (configuration not stated)	24585	-	-	-
O=C(C[C@@H]1C[C@@H]2c3cc(NS(=O)(=O)c4ccc(F)cc4)ccc3O[C@@H]2[C@@H](CO)O1)NC1CCCCC1	-	-	-	-
Cc1nnc(-c2cnn(-c3ccccc3)c2N)n1Cc1ccc(F)cc1	19393	?	-	-
Cc1csc(NC(=O)C2C3C=CC(C3)C2C(=O)O)n1 (configuration not stated)	21611	?	-	-
COc1cc(-c2nc(-c3ccccc3)c(-c3cccs3)[nH]2)cc(OC)c1OC	-	-	-	-
COc1cccc(N2CCN(C(=S)NCc3ccco3)CC2)c1	16347	-	-	-
COc1ccc(-n2c(SCC(=O)Nc3ccc4c(c3)OCO4)nc3ccccc3c2=O)cc1	23540	-	-	-
Cc1ccc(NC2(C(F)(F)F)N=C(c3ccccc3)NC2=O)nc1 (configuration not stated)	-	-	-	-
CC(=O)Nc1cccc(NC(=O)CSc2nc(C)c(C)c(C)c2C#N)c1	21241	?	-	-
C/C=C/c1ccc(OCC(=O)Nc2cc(S(=O)(=O)N3CCOCC3)ccc2N2CCCC2)c(OC)c1	-	-	-	-
CC1=C(C#N)C(NC(=O)C(C)(C)C)(C(F)(F)F)C(=O)N1 (configuration not stated)	21687	-	-	-
Cc1ccc(Cl)cc1NC(=O)c1ocnc1C	-	-	-	-
Cc1ccc(-c2noc(CCC(=O)NCc3ccco3)n2)cc1	19424	-	-	-
Cc1ccc(/C=c2\sc3nc(-c4ccccc4Br)nn3c2=O)o1	-	-	-	-
CCCCNC(=O)C1(C)CCN1C(=O)c1ccc2sccc2c1 (configuration not stated)	-	-	-	-
Cc1ccc(CSc2nnc(C(F)(F)F)n2Cc2ccc(F)cc2)cc1	-	-	-	-
C/C(CC1CC(COCCC(C)C)OC1=O)=N\NC(N)=S (configuration not stated)	20283	-	-	-
Cc1ccc(Cc2c(C3CCCCC3)nc3c4ccccc4ccn23)cc1	-	-	-	-
COC(=O)c1cccc(S(=O)(=O)N2CCC(NC(=O)Nc3cccc(F)c3)CC2)c1	17460	-	-	-
Cc1noc(C)c1CSc1nnc2ccccn12	19015	-	-	-
SMILES	Autofluor counter	BoNT A protease	BoNT F protease	Anthrax LF inh2
Cc1ccc(S(=O)(=O)NCc2ccc(N3CCN(C(=O)OC(C)(C)C)CC3)cc2)cc1	-	-	-	-
COCCOC(=O)C1=C(C)N=C2SCCC(=O)N2C1c1cccs1 (configuration not stated)	-	-	-	-
Cc1cc(NC(=O)c2ccccc2Cl)ccc1NC(=O)c1ccccc1Cl	-	-	-	-
COc1cccc2cc(NC(=O)C3CCCCC3)c(=O)oc12	21365	?	-	-
CCOC(=O)c1ccc(NS(=O)(=O)c2cc(-c3nnnn3CC)ccc2OC)cc1	19076	?	-	-
CSCCC(NC(=O)c1ccccc1)C(=O)NC1CCCC1 (configuration not stated)	-	-	-	-
Cc1cc(F)ccc1C(O)c1ncc(-c2ccccc2F)[nH]1 (configuration not stated)	-	-	-	-
COc1ccc(-n2c(O)c(C=Nc3ccccc3)c3ccccc3c2=O)cc1	-	-	-	-
COc1ccc(N2C(=O)c3ccccc3NC23CCC(C)CC3)cc1 (configuration not stated)	22907	-	-	-
O=Cc1cn(Cc2ccc(F)cc2)c2ccccc12	-	-	-	-
Cc1ccc(S(=O)(=O)N(Cc2ccccc2)c2ccccc2C(=O)Nc2ccccc2C(=O)NCc2ccco2)cc1	-	-	-	-
Cc1cc2nc(-c3ccc(Cl)cc3)c(CC3CCCCC3)n2c(C)c1Br	-	-	-	-
C=CC(C)Sc1nc2c(c(=O)n(C)c(=O)n2C)n1Cc1ccccc1Cl (configuration not stated)	-	-	-	-
CCC1Oc2ccccc2N(CC(=O)Nc2ccccc2OC)C1=O (configuration not stated)	22225	?	-	-
COc1cccc(-c2csc(N3CCN(S(=O)(=O)c4ccc(F)cc4)CC3)n2)c1	21656	-	-	-
Cc1cccc(C)c1-n1nnnc1SCSc1nnnn1-c1c(C)cccc1C	21580	?	-	-

Source: PubChem (NMMLSC)
